Measurements: publication PMC4081100, “A DNA-binding-site landscape and regulatory network analysis for NAC transcription factors in Arabidopsis thaliana”

What was measured:
Test in all cases: universal protein binding microarray (PBM); transcription factors of Arabidopsis thaliana; high values mean tight binding
Details in all cases: protein: recombinant; tags: GST; chain copies: 2; dsDNA, one strand shown
[1] = target: T1, GST-ANAC092(1-176) (Arabidopsis thaliana, UniProt Q9FKA0 1-176)
T1 sequence: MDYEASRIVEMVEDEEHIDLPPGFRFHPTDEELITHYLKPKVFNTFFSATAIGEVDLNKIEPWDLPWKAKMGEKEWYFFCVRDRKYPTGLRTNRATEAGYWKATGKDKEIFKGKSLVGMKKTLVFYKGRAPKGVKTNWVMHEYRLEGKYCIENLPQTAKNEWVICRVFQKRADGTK
How it was run: (§1)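 Protein amounts were determined by A280 or anti-GST western blot after glutathione–Sepharose 4B purification of GST-tagged proteins induced in cells, with zinc acetate included for zinc-finger proteins. Duplicate runs at 200 to 500 nM final were done on custom all-10-mer Agilent 4 × 180K arrays made double-stranded by primer extension. The normalised enrichment score (E-score) over gapped and ungapped 8-mers is the measure of binding.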

[2] = target: GST-NTL6(1-168) (Arabidopsis thaliana, UniProt Q9SCK6 1-168)
How it was run: as §1

[3] = target: T2, GST-ANAC019 NAC domain (Arabidopsis thaliana, UniProt Q9C932 14-162)
T2 sequence: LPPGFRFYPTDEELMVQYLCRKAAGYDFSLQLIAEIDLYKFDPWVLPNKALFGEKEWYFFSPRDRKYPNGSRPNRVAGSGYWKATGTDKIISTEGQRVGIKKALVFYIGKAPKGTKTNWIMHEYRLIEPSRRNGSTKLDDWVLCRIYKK
How it was run: as §1

[4] = target: T3, GST-ANAC055(1-171) (Arabidopsis thaliana, UniProt Q9LDY8 1-171)
T3 sequence: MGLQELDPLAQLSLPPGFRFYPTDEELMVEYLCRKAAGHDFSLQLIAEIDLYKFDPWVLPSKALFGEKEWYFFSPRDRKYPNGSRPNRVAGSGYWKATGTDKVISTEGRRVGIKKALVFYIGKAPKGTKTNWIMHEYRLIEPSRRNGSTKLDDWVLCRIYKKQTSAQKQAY
How it was run: as §1

[5] = target: T4, GST-ATAF1 NAC domain (Arabidopsis thaliana, UniProt Q39013 7-158)
T4 sequence: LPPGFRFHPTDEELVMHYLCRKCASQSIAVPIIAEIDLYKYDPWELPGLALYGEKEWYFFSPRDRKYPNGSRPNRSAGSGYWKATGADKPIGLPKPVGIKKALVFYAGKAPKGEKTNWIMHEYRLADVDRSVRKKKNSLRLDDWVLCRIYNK
How it was run: as §1

[6] = target: T5, GST-ANAC092(1-285) full length (Arabidopsis thaliana, UniProt Q9FKA0 1-285)
T5 sequence: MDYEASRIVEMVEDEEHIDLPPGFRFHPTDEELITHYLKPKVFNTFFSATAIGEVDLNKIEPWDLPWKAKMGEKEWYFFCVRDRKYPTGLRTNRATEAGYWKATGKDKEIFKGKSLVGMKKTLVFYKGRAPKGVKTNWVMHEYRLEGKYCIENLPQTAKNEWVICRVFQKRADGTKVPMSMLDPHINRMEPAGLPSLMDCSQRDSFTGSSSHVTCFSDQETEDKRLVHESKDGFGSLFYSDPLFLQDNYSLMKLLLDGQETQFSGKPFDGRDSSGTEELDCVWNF
How it was run: as §1

[7] = target: T6, GST-NAP(1-166) (Arabidopsis thaliana, UniProt O49255 1-166)
T6 sequence: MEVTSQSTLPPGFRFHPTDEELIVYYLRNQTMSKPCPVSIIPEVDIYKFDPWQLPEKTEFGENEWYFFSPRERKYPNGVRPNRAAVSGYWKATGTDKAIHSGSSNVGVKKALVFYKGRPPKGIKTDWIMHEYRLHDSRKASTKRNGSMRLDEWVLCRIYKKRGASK
How it was run: as §1

[8] = target: T7, GST-NST2(1-184) (Arabidopsis thaliana, UniProt Q9M274 1-184)
T7 sequence: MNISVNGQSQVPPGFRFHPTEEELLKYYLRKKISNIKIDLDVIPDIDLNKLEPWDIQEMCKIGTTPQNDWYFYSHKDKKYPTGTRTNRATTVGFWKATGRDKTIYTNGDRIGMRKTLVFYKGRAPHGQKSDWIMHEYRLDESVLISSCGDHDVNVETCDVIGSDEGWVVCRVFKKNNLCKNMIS
How it was run: as §1

[9] = target: T8, GST-NTL8 NAC domain (Arabidopsis thaliana, UniProt Q9XIN7 14-156)
T8 sequence: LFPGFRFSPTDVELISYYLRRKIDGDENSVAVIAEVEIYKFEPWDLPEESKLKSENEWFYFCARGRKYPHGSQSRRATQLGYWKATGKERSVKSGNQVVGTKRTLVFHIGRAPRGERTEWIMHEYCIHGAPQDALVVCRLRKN
How it was run: as §1

[10] = target: T9, GST-SND1(1-203) (Arabidopsis thaliana, UniProt Q9LPI7 1-203)
T9 sequence: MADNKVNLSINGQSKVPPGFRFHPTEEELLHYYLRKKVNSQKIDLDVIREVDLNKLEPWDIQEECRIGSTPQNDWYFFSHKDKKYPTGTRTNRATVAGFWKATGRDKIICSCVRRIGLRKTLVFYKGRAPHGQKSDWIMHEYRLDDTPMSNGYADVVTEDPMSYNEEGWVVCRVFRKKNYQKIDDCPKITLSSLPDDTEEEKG
How it was run: as §1

[11] = target: T10, GST-VND3 NAC domain (Arabidopsis thaliana, UniProt Q9FH59 12-162)
T10 sequence: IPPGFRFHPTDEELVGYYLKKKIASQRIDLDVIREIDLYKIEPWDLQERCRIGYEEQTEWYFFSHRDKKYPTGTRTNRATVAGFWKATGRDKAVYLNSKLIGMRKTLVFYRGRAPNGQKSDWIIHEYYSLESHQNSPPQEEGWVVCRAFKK
How it was run: as §1

[12] = target: T11, GST-VND7 NAC domain (Arabidopsis thaliana, UniProt Q9C8W9 9-158)
T11 sequence: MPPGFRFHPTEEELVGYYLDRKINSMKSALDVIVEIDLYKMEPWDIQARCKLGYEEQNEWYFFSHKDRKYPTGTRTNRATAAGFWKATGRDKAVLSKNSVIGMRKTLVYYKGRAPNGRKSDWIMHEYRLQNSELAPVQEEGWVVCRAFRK
How it was run: as §1

GST-NTL6(1-168), sequence (Q9SCK6 1-168): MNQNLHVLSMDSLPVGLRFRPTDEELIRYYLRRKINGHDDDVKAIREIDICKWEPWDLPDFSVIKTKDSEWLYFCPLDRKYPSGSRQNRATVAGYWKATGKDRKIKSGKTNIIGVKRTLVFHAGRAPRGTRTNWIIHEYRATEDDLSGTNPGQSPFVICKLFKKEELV

Sequence	binding signal [1] [E-score]	binding signal [2] [E-score]	binding signal [3] [E-score]	binding signal [4] [E-score]	binding signal [5] [E-score]	binding signal [6] [E-score]	binding signal [7] [E-score]	binding signal [8] [E-score]	binding signal [9] [E-score]	binding signal [10] [E-score]	binding signal [11] [E-score]	binding signal [12] [E-score]
GTACGCTA	0.428	0.0905	0.124	0.165	0.238	0.449	0.219	0.288	0.129	0.447	0.15	0.233
CACGAAAC	0.425	0.112	0.358	0.343	0.261	0.452	0.208	0.224	0.137	0.177	0.326	0.246
CACGTAAG	0.449	0.068	0.463	0.441	0.349	0.446	0.419	0.201	0.17	0.0778	0.447	0.447
GTAAGGAA	0.259	0.486	0.23	0.193	0.239	0.29	0.268	0.271	0.392	0.35	0.231	0.236
AATTCCGT	0.274	0.169	0.456	0.429	0.358	0.247	0.379	0.179	0.105	0.122	0.414	0.382
CTACGTAA	0.329	0.0836	0.352	0.295	0.316	0.378	0.312	0.0582	0.105	0.402	0.378	0.345
CCACGTAA	0.359	0.0826	0.432	0.37	0.306	0.393	0.308	0.157	0.167	0.0962	0.326	0.341
